According to PubChem BioAssay AID1159580 (chemical genetic matrix, 2015):
“And” between values parts separate entries of the source, which are not always exact repeats. Equal values may be shown once. Among all 5,500 compounds or so, about 2,000 (36%) were called active. Not shown: some 18% with an inconclusive outcome. No stated cut-off is given here; in the data, active means normalized growth mostly below about 0.91 (no sharp cut-off); inconclusive means no clear call, values can overlap the other calls; inactive means mostly above about 0.92. The list shows a part of the results.

Assay: chemical genetic growth profiling, strain panel (AID 1159580);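 further: tested at 20 µM; growth read once vehicle control cultures reached saturation at 30 °C; 1 = growth at the plate median or of vehicle wells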
Details: S. cerevisiae deletion strains, growth OD

Measured: normalized growth

OCC(O)C(O)C(O)C(O)C(O)CO (configuration not stated)
inactive: locus YAL021C, strain ccr4, stronger effect = lower value 0.995 | locus YAL026C, strain drs2, stronger effect = lower value 0.991 | locus YAL030W, strain snc1, stronger effect = lower value 0.99 | locus YBL061C, strain skt5, stronger effect = lower value 0.989 | locus YBR009C, strain hhf1, stronger effect = lower value 1 | locus YBR021W, strain FUR4, stronger effect = lower value 1.02 | locus YBR023C, strain chs3, stronger effect = lower value 0.995 | locus YBR171W, strain sec66, stronger effect = lower value 0.991 | locus YBR229C, strain ROT2, stronger effect = lower value 0.96 | locus YBR231C, strain swc5, stronger effect = lower value 0.991 | locus YBR279W, strain paf1, stronger effect = lower value 0.991 | locus YCL011C, strain gbp2, stronger effect = lower value 0.999 | locus YCL016C, strain dcc1, stronger effect = lower value 0.989 | locus YCL029C, strain bik1, stronger effect = lower value 0.974 | locus YCL061C, strain MRC1, stronger effect = lower value 0.99 | locus YCL069W, strain vba3, stronger effect = lower value 1 | locus YCR088W, strain abp1, stronger effect = lower value 0.989 | locus YDL005C, strain med2, stronger effect = lower value 1 | locus YDL035C, strain GPR1, stronger effect = lower value 1.01 | locus YDL040C, strain nat1, stronger effect = lower value 0.982 | locus YDL074C, strain BRE1, stronger effect = lower value 1.05 | locus YDL101C, strain DUN1, stronger effect = lower value 1.01 | locus YDL185W, strain tfp1, stronger effect = lower value 0.954 | locus YDL192W, strain arf1, stronger effect = lower value 1 | locus YDR001C, strain nth1, stronger effect = lower value 0.99 | locus YDR069C, strain doa4, stronger effect = lower value 0.995 | locus YDR101C, strain arx1, stronger effect = lower value 0.974 | locus YDR137W, strain rgp1, stronger effect = lower value 1.02 | locus YDR159W, strain sac3, stronger effect = lower value 0.98 | locus YDR162C, strain NBP2, stronger effect = lower value 1 | locus YDR195W, strain ref2 0.965 | locus YDR297W, strain sur2, stronger effect = lower value 0.997 | locus YDR318W, strain mcm21, stronger effect = lower value 0.956 | locus YDR334W, strain swr1, stronger effect = lower value 0.987 | locus YDR335W, strain msn5, stronger effect = lower value 0.993 | locus YDR388W, stronger effect = lower value 0.985 | locus YDR392W, strain spt3, stronger effect = lower value 0.99 | locus YDR502C, strain sam2, stronger effect = lower value 1.01 | locus YEL003W, strain gim4, stronger effect = lower value 0.994 | locus YEL037C, strain rad23, stronger effect = lower value 0.992 | locus YEL061C, strain CIN8 (second series), stronger effect = lower value 0.979 | locus YEL061C, strain CIN8, stronger effect = lower value 0.993 | locus YER015W, strain faa2, stronger effect = lower value 0.994 | locus YER016W, strain bim1, stronger effect = lower value 0.983 | locus YER110C, stronger effect = lower value 0.97 | locus YER111C, strain swi4, stronger effect = lower value 0.989 | locus YER155C, strain BEM2 (second series), stronger effect = lower value 0.989 | locus YER155C, strain BEM2, stronger effect = lower value 1 | locus YER167W, strain BCK2, stronger effect = lower value 0.997 | locus YFR010W, strain ubp6, stronger effect = lower value 0.99 | locus YGL078C, strain dbp3, stronger effect = lower value 1.01 | locus YGL086W, strain mad1, stronger effect = lower value 1.01 | locus YGL167C, strain pmr1, stronger effect = lower value 0.996 | locus YGL173C, strain kem1, stronger effect = lower value 1 | locus YGL227W, strain vid30, stronger effect = lower value 0.992 | locus YGL240W, strain doc1, stronger effect = lower value 1 | locus YGL248W, strain PDE1, stronger effect = lower value 1.02 | locus YGL253W, strain hxk2, stronger effect = lower value 0.989 | locus YGR135W, strain pre9, stronger effect = lower value 1.05 | locus YGR252W, strain gcn5, stronger effect = lower value 1.1 | locus YHR013C, strain ard1, stronger effect = lower value 0.981 | locus YHR027C, strain rpn1, stronger effect = lower value 1 | locus YHR030C, strain SLT2, stronger effect = lower value 0.998 and 0.954 | locus YHR079C, strain IRE1 (second series), stronger effect = lower value 0.992 | locus YHR079C, strain IRE1, stronger effect = lower value 0.973 | locus YHR094C, strain hxt1, stronger effect = lower value 0.965 | locus YHR129C, strain ARP1, stronger effect = lower value 1.02 | locus YHR142W, strain chs7, stronger effect = lower value 0.995 | locus YHR200W, strain rpn10, stronger effect = lower value 0.991 | locus YIL066C, strain RNR3, stronger effect = lower value 0.995 | locus YIL073C, strain SPO22, stronger effect = lower value 1.07 | locus YIL125W, strain kgd1, stronger effect = lower value 0.967 | locus YIR030C, strain dcg1, stronger effect = lower value 1.01 | locus YJL092W, strain hpr5, stronger effect = lower value 0.993 | locus YJL095W, strain BCK1 (second series), stronger effect = lower value 0.993 | locus YJL095W, strain BCK1, stronger effect = lower value 1.09 and 0.974 | locus YJL115W, strain asf1, stronger effect = lower value 0.982 | locus YJL129C, strain trk1, stronger effect = lower value 1 | locus YJL134W, strain LCB3, stronger effect = lower value 0.985 | locus YJL154C, strain vps35, stronger effect = lower value 0.991 | locus YJL164C, strain tpk1, stronger effect = lower value 0.994 | locus YJL166W, strain qcr8, stronger effect = lower value 0.996 | locus YJL168C, strain set2, stronger effect = lower value 0.984 | locus YJL187C, strain SWE1 (second series), stronger effect = lower value 1.01 | locus YJL187C, strain SWE1, stronger effect = lower value 1 | locus YJR043C, strain POL32, stronger effect = lower value 1.02 | locus YJR066W, strain TOR1, stronger effect = lower value 0.927
